The text below walks through data of PubChem BioAssay.

Molecules are shown by their SMILES. Calls of active or inactive are those of the source.

Experiment [1] in a line: small molecules captured by biotinylated probe aFSTL3 – biochemical, small-molecule microarray, fluorescence 635/667, stem cell growth factor project, primary screen (AID 1064).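 Note: measures binding of the biotinylated anti-FSTL3 antibody to printed compounds.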 Conditions: higher = more signal.
Experiment [2] in a line: binders from COS7 lysate, DM2A8 probe, primary screen, torsin A project, cell lysate, small-molecule microarray, fluorescence 635/667 (AID 1065). Conditions: higher = more signal, COS7 lysate expressing mutant human TOR1A.
Experiment [3] is described as follows: small molecules captured by biotinylated probe aFGF2 – biochemical, small-molecule microarray, fluorescence 635/667, stem cell growth factor project, primary screen (AID 1067).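 Note: measures binding of biotinylated aFGF2 protein to printed compounds on slides; z-score merges feature fluorescence and signal-to-noise across triplicate slides.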 Conditions: higher = more signal.
Experiment [4] is described as follows: small molecules captured by biotinylated probe aFGF10 – biochemical, small-molecule microarray, fluorescence 635/667, stem cell growth factor project, primary screen (AID 1071).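 Note: score merges 667 nm spot intensity and signal to noise from triplicate slides.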 Conditions: higher = more signal.
Experiment [5] addresses Neurogenic locus notch homolog protein 2 (Homo sapiens) (UniProt Q04721). Description: small molecules binding Notch2 protein – biochemical, small-molecule microarray, 635 nm fluorescence, stem cell growth factors, primary screen (AID 1073). Conditions: higher = more signal.
For experiment [6], the target named is Pro-neuregulin-1, membrane-bound isoform (Homo sapiens) (UniProt Q02297). Description: small molecules binding neuregulin-1 protein – biochemical, small-molecule microarray, fluorescence 635/667, psychiatric disease protein project, primary screen (AID 1075).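 Note: score combines 667 nm spot fluorescence with signal to noise.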 Conditions: NRG1 binding, 635 nm fluorescence, higher = more signal.
Pro-neuregulin-1, membrane-bound isoform (Homo sapiens), sequence (Q02297 whole entry, looked up, the tested form may be a part, canonical isoform): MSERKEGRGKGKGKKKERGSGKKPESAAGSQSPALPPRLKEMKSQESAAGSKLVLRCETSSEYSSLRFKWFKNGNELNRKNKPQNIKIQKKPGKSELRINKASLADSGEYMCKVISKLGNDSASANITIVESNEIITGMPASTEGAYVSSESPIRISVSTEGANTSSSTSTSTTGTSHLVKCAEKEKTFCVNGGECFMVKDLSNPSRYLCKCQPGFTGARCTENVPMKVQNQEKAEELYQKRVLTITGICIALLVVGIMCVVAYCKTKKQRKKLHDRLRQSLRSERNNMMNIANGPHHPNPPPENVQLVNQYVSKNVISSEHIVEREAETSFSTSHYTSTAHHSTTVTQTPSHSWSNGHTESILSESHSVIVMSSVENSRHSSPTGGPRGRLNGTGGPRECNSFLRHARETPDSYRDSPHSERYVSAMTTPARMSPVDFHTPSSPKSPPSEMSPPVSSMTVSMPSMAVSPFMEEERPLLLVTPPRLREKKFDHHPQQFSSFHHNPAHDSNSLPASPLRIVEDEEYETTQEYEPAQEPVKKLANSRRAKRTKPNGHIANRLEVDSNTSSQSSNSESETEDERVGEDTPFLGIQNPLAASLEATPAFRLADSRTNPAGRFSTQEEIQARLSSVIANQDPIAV
The subject of experiment [7] is Neuregulin-1 EGF-like domain. Description: small molecules binding NRG1 EGF domain – biochemical, small-molecule microarray, 635 nm fluorescence, primary screen (AID 1081).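 Note: binding of the protein to compounds printed on small-molecule microarray slides.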 Conditions: higher = more signal.
The nature of experiment [8]: FRG1 expression reporter modulators in myotubes – cell-based, C2C12 myotubes, firefly/Renilla luciferase, luminescence, FRG1 inhibition for FSHD, primary screen (AID 1084). Conditions: FRG1 promoter luciferase, higher = more signal, called active from +8 up or from −8 down.
A short description of experiment [9]: small molecules captured by biotinylated probe aFST – biochemical, small-molecule microarray, fluorescence 635/667, stem cell growth factor project, primary screen (AID 1086).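 Note: score merges 667 nm fluorescence with signal-to-noise of each printed compound spot.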 Conditions: higher = more signal.
Experiment [10] in a line: binders of probe aHhip on microarray, primary screen, stem cell growth factor project, biochemical, small-molecule microarray, fluorescence 635/667 (AID 1087).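 Note: score merges spot fluorescence at 667nm with spot signal to noise ratio.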 Conditions: higher = more signal.

Neurogenic locus notch homolog protein 2 (Homo sapiens), sequence (Q04721 whole entry, looked up, canonical isoform): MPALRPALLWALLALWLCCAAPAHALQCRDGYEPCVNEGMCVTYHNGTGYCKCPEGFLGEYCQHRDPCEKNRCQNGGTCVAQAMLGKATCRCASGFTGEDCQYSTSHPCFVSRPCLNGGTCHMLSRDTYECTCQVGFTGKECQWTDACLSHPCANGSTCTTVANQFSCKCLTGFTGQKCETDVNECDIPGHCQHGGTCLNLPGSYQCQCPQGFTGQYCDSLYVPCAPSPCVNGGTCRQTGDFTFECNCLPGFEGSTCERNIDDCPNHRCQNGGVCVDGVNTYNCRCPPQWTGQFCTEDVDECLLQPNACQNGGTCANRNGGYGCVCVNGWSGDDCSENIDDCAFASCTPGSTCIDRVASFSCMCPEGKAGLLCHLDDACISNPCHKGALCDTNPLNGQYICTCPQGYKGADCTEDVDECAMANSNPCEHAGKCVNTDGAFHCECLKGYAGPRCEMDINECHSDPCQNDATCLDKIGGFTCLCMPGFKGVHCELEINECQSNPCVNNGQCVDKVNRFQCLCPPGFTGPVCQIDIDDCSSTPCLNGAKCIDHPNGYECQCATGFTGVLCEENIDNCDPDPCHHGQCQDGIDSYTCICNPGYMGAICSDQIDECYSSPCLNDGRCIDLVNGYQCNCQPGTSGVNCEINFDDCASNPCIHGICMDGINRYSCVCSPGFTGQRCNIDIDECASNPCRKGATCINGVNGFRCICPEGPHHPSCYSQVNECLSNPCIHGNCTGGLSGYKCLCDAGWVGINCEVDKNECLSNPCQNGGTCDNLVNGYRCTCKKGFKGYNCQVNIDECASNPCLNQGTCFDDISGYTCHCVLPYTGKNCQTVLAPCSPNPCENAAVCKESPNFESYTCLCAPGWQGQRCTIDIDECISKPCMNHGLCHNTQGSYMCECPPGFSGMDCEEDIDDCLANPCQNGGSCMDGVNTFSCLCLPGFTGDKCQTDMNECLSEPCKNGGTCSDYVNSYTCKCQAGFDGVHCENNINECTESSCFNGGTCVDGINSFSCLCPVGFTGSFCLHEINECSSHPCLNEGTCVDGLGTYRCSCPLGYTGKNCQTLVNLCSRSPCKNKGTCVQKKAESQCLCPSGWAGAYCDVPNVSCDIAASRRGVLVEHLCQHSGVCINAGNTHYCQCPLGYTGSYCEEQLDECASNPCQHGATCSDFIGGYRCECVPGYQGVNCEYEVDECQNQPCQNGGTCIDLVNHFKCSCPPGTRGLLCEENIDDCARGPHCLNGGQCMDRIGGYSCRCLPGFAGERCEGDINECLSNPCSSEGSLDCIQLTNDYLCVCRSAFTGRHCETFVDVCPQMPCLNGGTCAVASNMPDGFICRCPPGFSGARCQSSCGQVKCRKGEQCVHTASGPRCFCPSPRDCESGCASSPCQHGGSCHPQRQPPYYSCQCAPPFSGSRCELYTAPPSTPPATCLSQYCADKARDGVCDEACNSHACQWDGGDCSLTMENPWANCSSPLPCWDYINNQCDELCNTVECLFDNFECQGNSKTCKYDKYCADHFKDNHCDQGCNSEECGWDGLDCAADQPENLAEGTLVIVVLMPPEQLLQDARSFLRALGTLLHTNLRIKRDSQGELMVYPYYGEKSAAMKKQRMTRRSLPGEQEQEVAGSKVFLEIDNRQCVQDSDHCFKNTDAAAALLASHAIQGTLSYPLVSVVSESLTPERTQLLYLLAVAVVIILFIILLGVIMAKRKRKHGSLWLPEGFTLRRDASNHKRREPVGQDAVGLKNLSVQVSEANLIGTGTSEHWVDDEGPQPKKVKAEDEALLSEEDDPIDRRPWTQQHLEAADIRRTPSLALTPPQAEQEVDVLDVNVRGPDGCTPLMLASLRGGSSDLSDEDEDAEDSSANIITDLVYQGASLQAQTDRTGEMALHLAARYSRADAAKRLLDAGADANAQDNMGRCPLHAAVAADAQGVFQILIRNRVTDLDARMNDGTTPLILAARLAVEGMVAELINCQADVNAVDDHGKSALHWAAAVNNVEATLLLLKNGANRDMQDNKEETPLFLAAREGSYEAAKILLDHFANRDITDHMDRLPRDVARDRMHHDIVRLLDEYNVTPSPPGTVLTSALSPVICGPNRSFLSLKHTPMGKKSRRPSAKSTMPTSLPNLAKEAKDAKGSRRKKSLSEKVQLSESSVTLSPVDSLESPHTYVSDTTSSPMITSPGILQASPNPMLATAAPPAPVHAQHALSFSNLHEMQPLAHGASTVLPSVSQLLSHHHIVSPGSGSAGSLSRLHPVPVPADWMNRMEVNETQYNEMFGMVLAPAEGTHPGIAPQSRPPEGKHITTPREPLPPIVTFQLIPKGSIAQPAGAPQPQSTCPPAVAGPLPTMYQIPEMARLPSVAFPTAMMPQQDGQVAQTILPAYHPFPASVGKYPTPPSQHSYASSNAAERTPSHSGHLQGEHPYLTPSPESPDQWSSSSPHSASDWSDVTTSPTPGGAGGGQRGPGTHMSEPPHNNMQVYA

Consider `COc1cc(Cc2cc3c(c(CCc4ccccc4)n2)[Si](C(C)C)(C(C)C)OC3)cc(OC)c1OC`, for which the composite z-score was -0.0934 in experiment [1]; -0.0736 in [2]; -0.146 in experiment [3]; -0.108 in experiment [4]; -0.0899 in experiment [5]; -0.35 in experiment [6]. Moreover, the composite z-score in experiment [7] was -0.233; in [9] it was 0.337; in [10] it was -0.0672. Further, the z-score in [8] was 0.311 (inactive).
Regarding `COC(=O)C[C@H]1O[C@]2(C(=O)N(C)c3ccccc32)[C@@H](C)[C@@H]1[Si](C)(C)c1ccc(OC)cc1`, the composite z-score in experiment [1] is -0.352; in [2] it was 0.0371; in experiment [3], -0.005; in [4], 0.791; in [5], 0.146; in experiment [6] it was 0.367. Moreover, the composite z-score in experiment [7] was 1.06; in experiment [9], 0.673; in experiment [10] it was -0.0645. The z-score in [8] was -2.07 (inactive).
On to `CC(C)(C)OC(=O)CC[C@]1(C(=O)NCCN2CCOCC2)N=C(c2ccc(OCCCO)cc2)O[C@H]1c1ccccc1CN=[N+]=[N-]`, for which the composite z-score in [1] was determined as 0.182; in experiment [2], 1.16; in experiment [3], 0.0402; in experiment [4] it was 0.07; in [5], 1.24; in experiment [6] it was 1.73. The composite z-score in experiment [7] is 1.42; in experiment [9], 0.278; in experiment [10] it was -0.0672. The z-score in experiment [8] was 2.72 (inactive).
As to `C[C@@H]1CC[C@H]2C(=O)N3[C@@H](CC[C@@H](C)[C@@H]3c3cccc(N4CCOCC4)c3)C(=O)N2[C@H]1c1cccc(Br)c1`, the composite z-score in [1] was -0.0356; in [2] it was 0.237; in [3], -0.108; in experiment [4], 0.528; in experiment [5], 0.263; in experiment [6], 0.942. The composite z-score in experiment [7] was 0.987; in [9], 0.166; in experiment [10], 0.0373. Also, the z-score in experiment [8] was -0.649 (inactive).
With `Cc1ccc(S[C@]2(C(=O)O)CC(=O)N(Cc3ccccc3)[C@@H]2c2ccc(CO)cc2)cc1`, the composite z-score in experiment [1] was 0.58; in experiment [2], 0.131; in experiment [3], -0.0853; in experiment [4], -1.1; in experiment [5], 0.0203; in [6] it was -0.33. In addition, the composite z-score in experiment [7] was 0.736; in experiment [9] it was 0.262; in [10], -0.367. The z-score in experiment [8] is -0.579 (inactive).
With `CC(C)[Si](OCCCNS(=O)(=O)c1ccc(Br)cc1)(C(C)C)C(C)C`, the composite z-score in experiment [1] is -0.491; in [2], 0.231; in experiment [3], -0.0529; in experiment [4] it was 0.962; in experiment [5], 1.43; in experiment [6] it was 0.344. Besides, the composite z-score in experiment [7] was 0.468; in [9], 0.623; in experiment [10], -0.0645. Further, in [8], the z-score is -3.13 (inactive).
For `O=C(NCc1ccccc1)[C@@]1(CCS(=O)(=O)c2ccccc2)COC(c2ccc(OCCCO)cc2)=N1`, the composite z-score was determined as 0.971 in experiment [1]; 0.985 in [2]; 0.0025 in experiment [3]; 0.382 in experiment [4]; 1.17 in experiment [5]; 2.16 in [6]. Also, the values for the composite z-score in [7], in experiment [9] and in experiment [10] were 1.18, 0.662 and -0.15, respectively. The z-score in experiment [8] is -4.58 (inactive).
`COC(=O)C1=CC(c2ccc(CO)cc2)=CC(C2CC2)N(Cc2sc3ccccc3c2Cl)C=C1C(=O)OC` (stereo not given): the composite z-score in experiment [1] is 0.541; in experiment [2], 1.99; in [3], 0.0083; in [4] it was 0.88; in experiment [5], 1.26; in experiment [6], 1.68. Also, the results for the composite z-score in experiment [7], in experiment [9] and in [10] were 1.33, 1.32 and 0.065, respectively. For the same molecule, the z-score in [8] is -2.15 (inactive).
For the molecule `O=C(N1CCCCC1)[C@@]1(CCS(=O)(=O)c2ccccc2)N=C(c2ccc(OCCCO)cc2)O[C@H]1c1ccccc1`, the composite z-score in experiment [1] stood at 0.151; in [2] it was 0.529; in [3] it was 0.236; in [4], 0.685; in [5], 1.4; in [6], 0.0933. Moreover, the values for the composite z-score in [7], in [9] and in experiment [10] were 1.23, 1.51 and -0.0645, respectively. Moreover, in experiment [8], the z-score was -0.144 (inactive).
`O=C1OCCC/C=C\[C@H]2OC34C=CCN(CCN5CCOCC5)C(=O)[C@H]3N(CCCCCO)C(=O)[C@@H]4C12` (stereo not given in full): the composite z-score is -0.0623 in experiment [1]; -0.658 in experiment [2]; -0.174 in [3]; -0.156 in experiment [4]; -0.822 in [5]; -0.179 in experiment [6]. In addition, the results for the composite z-score in [7], in experiment [9] and in experiment [10] were 0.65, -0.676 and -0.226, respectively. For the same molecule, the z-score in experiment [8] was 1.48 (inactive).
In the case of `O=C1O[C@@H](c2ccccc2)[C@@H](c2ccccc2)N2[C@@H](c3ccc(O)cc3)[C@]3(C(=O)Nc4ccc(C#CC5(O)CCCCCC5)cc43)[C@@H](C(=O)Nc3nc4ccccc4s3)[C@H]12`, the composite z-score in experiment [1] was -0.128; in experiment [2] it was 0.91; in experiment [3] it was 0.0759; in [4], 0.814; in experiment [5], 1.49; in experiment [6], 1.16. Also, the figures for the composite z-score in [7], in experiment [9] and in experiment [10] were 0.994, 1.12 and 1.71, respectively. Moreover, the z-score in [8] is -0.253 (inactive).
Regarding `COc1cc2c(cc1OC)CN(C(=O)[C@@H]1[C@H]3C(=O)O[C@H](c4ccccc4)[C@H](c4ccccc4)N3[C@H](c3ccccc3OCCO)[C@@]13C(=O)Nc1ccccc13)CC2`, the composite z-score in experiment [1] is -1.08; in experiment [2], 1.04; in experiment [3], -0.148; in experiment [4], 0.575; in [5] it was 0.803; in [6] it was 1.39. For the same molecule, the results for the composite z-score in experiment [7], in experiment [9] and in experiment [10] were 1.18, -0.44 and -0.702, respectively. Also, in experiment [8], the z-score was -0.268 (inactive).
On to `CCCC/C=C/[C@H]([C@@H](O)Cc1ccccc1)N(CC#Cc1ccccc1)Cc1ccccc1Br`, for which the composite z-score in experiment [1] is 1.22; in [2], -0.37; in [3], -0.21; in experiment [4], -1.17; in experiment [5], -0.749; in [6], -0.169. The composite z-score in experiment [7] was -0.291; in [9], -0.74; in experiment [10], -0.584. The z-score in experiment [8] was -0.506 (inactive).
In the case of `O=C(NCC(F)(F)F)[C@@H]1c2ccccc2C(=O)N(Cc2ccccc2Cl)[C@H]1c1ccc(CO)cc1`, the composite z-score in experiment [1] is 1.39; in [2], -0.338; in [3], -0.0964; in experiment [4] it was -0.601; in experiment [5] it was -1.37; in experiment [6] it was -0.341. Moreover, the composite z-score is 1.39 in experiment [7], 0.214 in [9] and -0.47 in [10]. Further, in experiment [8], the z-score was -1.3 (inactive).
In the case of `CN(C)CCCC[C@@H]1NC(=O)[C@@H]2C[C@H](C(=O)O)[C@H](c3ccc(O)cc3)N2C1=O`, the composite z-score in [1] is 0.491; in experiment [2], 0.738; in experiment [3] it was -0.128; in [4], 0.217; in experiment [5], -0.0401; in experiment [6], 0.237. Moreover, the composite z-score in [7] was 1.28; in experiment [9], 0.212; in experiment [10], -0.279. Further, the z-score in experiment [8] was 1.7 (inactive).
Take `[N-]=[N+]=NCc1ccccc1C[C@]1(C(=O)N2CCCCC2)N=C(c2ccc(OCCCO)cc2)O[C@H]1c1ccccc1CN=[N+]=[N-]`: the composite z-score is -0.0017 in experiment [1]; 0.759 in [2]; 0.0342 in experiment [3]; 0.765 in experiment [4]; 0.776 in experiment [5]; 1.63 in experiment [6]. Further, the composite z-score in experiment [7] was 1.19; in experiment [9], 1.29; in [10], 0.142. The z-score in [8] is -1.62 (inactive).
As to `COc1ccc([C@H]2C[C@H]3C(Br)=C[C@]2(OC)C(=O)[C@]32CO2)cc1`, the composite z-score in [1] is -0.207; in experiment [2], -0.187; in experiment [3] it was -0.0563; in [4], 1.02; in experiment [5], -0.203; in experiment [6], -0.228. The figures for the composite z-score in experiment [7], in [9] and in experiment [10] were -0.0338, 0.198 and 0.0722, respectively. Also, in [8], the z-score is 0.926 (inactive).
